About 1,400 (0.39%) of roughly 360,000 compounds were called active. This excerpt belongs to a sample that is enriched for actives. Unmarked numbers belong to inactive results. No stated cut-off is given here; in the data, active means inhibition above about 21%; inactive means the rest.
What follows are compounds tested against Receptor-interacting serine/threonine-protein kinase 2 (Homo sapiens) (UniProt O43353) (assay: NOD2-RIPK2 binding disruptors in cells, primary screen, fluorescence, CHO cells, BLA complementation (AID 624267;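 further: 0% = vehicle only and 100% = reference blocker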)). Settings: CHO BLA complementation NOD2-RIPK2, CCF4 ratio; at 4.98 µM; stronger effect = higher value.
Chain of Receptor-interacting serine/threonine-protein kinase 2 (Homo sapiens) (O43353 whole entry, looked up): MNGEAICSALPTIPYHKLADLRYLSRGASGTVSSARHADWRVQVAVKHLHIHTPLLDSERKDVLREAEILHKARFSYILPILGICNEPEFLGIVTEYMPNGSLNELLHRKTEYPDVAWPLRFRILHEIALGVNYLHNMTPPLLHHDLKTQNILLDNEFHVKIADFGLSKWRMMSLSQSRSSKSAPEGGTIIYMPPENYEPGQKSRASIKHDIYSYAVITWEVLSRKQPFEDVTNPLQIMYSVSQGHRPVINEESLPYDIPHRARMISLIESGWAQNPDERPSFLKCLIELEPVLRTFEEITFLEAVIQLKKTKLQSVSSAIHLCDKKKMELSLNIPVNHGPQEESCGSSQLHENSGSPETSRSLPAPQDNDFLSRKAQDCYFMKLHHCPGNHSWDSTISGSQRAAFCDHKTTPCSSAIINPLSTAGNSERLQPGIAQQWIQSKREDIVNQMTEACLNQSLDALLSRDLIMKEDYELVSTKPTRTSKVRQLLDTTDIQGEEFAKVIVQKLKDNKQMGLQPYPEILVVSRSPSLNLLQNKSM
For `Cc1cccc(N2O[C@H]3C=CC2CCCC3)n1`, the inhibition was 9.84%. In the case of `O=C(O)CC(Cc1ccccc1)C(=O)Nc1ccc([N+](=O)[O-])cc1` (centres undefined), the inhibition was -1.04%. `Cc1cc(NS(=O)(=O)c2ccc(NC(=S)NC(=O)c3ccc(F)cc3Cl)cc2)no1` was tested, and the inhibition was -13%. `Cc1ccnc(NC(=O)CCC(=O)N(CC(=O)NCCc2ccccc2)Cc2cccs2)c1` was tested, and the inhibition was 0.75%. Compound `O[C@@H]1C[C@H](c2ccccc2)N(Cc2cccs2)C[C@H]1n1cc(C2CC2)nn1` has an inhibition of -9.47%. With `COc1ccc(C(C(=O)NC(C)(C)C)N(C(=O)Cn2nnc3ccccc32)c2ccc(C(C)=O)cc2)cc1O` (centres undefined) the inhibition was 1.81%. For `NC(CSC12CC3CC(CC(C3)C1)C2)C(=O)O` (centres undefined), the inhibition was 2.91%. With `COc1cccc2sc(N(CCCN(C)C)C(=O)CCS(=O)(=O)c3ccccc3)nc12` the inhibition was 31.7% (active). In the case of `N#Cc1cccc(NC(=O)COC(=O)c2ccccc2C(=O)c2ccc(Cl)c([N+](=O)[O-])c2)c1`, the inhibition was 39.9% (active). With `CC(C)=CCC/C(C)=C/C(=O)O` the inhibition was 3.56%. `N#CCCN(C(=O)COC(=O)c1ccc(S(=O)(=O)N2CCCCCC2)cc1)c1ccccc1` gave an inhibition of -9.9%. In the case of `O=C(CCN1CCc2ccccc2C(O)(c2ccccc2)C1)c1ccc2c(c1)OCCO2` (centres undefined), the inhibition was 26.2% (active). Work on `CCN(C(=O)Cc1nc(N)n[nH]1)C1(C(=O)Nc2ccccc2)CCCCC1` yielded an inhibition of -2.08%. For `CCSc1nnc(SCC(=O)NNC(=O)c2ccccc2F)s1`, the inhibition was -9.88%. Compound `O=C(CNS(=O)(=O)c1ccc2ccccc2c1)Nc1ccc(F)c(F)c1F` has an inhibition of -7.54%. With `Cc1nnc(SCC(=O)Nn2cnnc2)s1` the inhibition was 34.9% (active). With `O=C(/C=C/Sc1ncn[nH]1)c1ccc(Cl)cc1` the inhibition was 21.3% (active). With `COc1cccc(CC(=O)OCC(=O)NCc2ccc3c(c2)OCO3)c1` the inhibition was 9.81%. Work on `Cc1cc(C)c(C)c(S(=O)(=O)Nc2ccc(O)cc2)c1C` yielded an inhibition of -7.06%. In the case of `CCOc1ccccc1C1CC(c2ccccc2)Nc2nc(N)nn21` (centres undefined), the inhibition was -8.78%. `COc1ccc(CCNS(=O)(=O)c2ccc(F)cc2)cc1OC` gave an inhibition of -9.46%. With `COc1ccc(OC)c(C(C)NC(=S)Nc2ccc(S(=O)(=O)Nc3ncccn3)cc2)c1` (centres undefined) the inhibition was 2.38%. `CN(C)CCCO/N=C(\c1ccccc1)c1ccncc1` showed an inhibition of -6.88%. `C=CC(COCc1ccccc1)N(Cc1ccccc1)S(=O)(=O)c1ccccc1Br` (centres undefined) was tested, and the inhibition was 0.84%. `Cn1c(Cc2cccc3ccccc23)nnc1SCC(=O)N1CCN(c2cccc(Cl)c2)CC1` showed an inhibition of 2.05%. With `COc1ccc2c(c1OC)C(=O)OC2Nc1nc(-c2ccccc2)cs1` (centres undefined) the inhibition was 21.7% (active). `CNC(=S)N/N=C/c1ccc(OCc2ccccc2)c(Br)c1` was tested, and the inhibition was 33.9% (active). For `CN(C)/C=C(/C(=O)c1ccccc1)S(=O)(=O)c1ccc(Cl)cc1`, the inhibition was 10.5%. With `Cc1cccc(OC(C)C(=O)N2CCc3ccccc3C2)c1` (centres undefined) the inhibition was -10.7%. `Cc1ccsc1-c1cc(C(=O)O)c2c(ccc3ccccc32)n1` gave an inhibition of 0.09%. In the case of `O=C(c1ccc(O)cc1)c1ccc(C(=O)O)c(C(=O)O)c1`, the inhibition was 7.45%. With `COc1cc2[nH]c(O)c(C=O)c2cc1OC` the inhibition was -11.7%. In the case of `O=C(CNC(=O)OCc1ccccc1)Oc1cc2oc(=O)cc(-c3ccccc3)c2cc1Cl`, the inhibition was 52.2% (active). With `Cc1ccc(C(=O)N/N=C/c2sc(=O)n(Cc3cccc(C(=O)O)c3)c2Cl)cc1` the inhibition was -4.49%. For `COC(=O)[C@]1(C)CCC[C@@]2(C)C3CC[C@]4(OC(C)=O)C[C@@]3(CCC21)CC4=NO` (some centres undefined), the inhibition was 6.55%. Work on `Cc1ccc(S(=O)(=O)N2CCN(C(=O)c3cc(S(=O)(=O)N4CCOCC4)ccc3F)CC2)cc1` yielded an inhibition of -18.2%. For `O=C(Oc1ccccc1Cl)c1ccc(N2CCOCC2)c([N+](=O)[O-])c1`, the inhibition was 1.05%. In the case of `COc1cc(/C=C(\C#N)c2nc3c(s2)CC(C)CC3)ccc1O` (centres undefined), the inhibition was 23.2% (active). For `CC(C)(C)OC(=O)N1CCC(NC(=O)c2[nH]cnc2C(=O)N[C@@H](Cc2ccccc2)C(=O)OCc2ccccc2)CC1`, the inhibition was 30.1% (active). In the case of `COc1cc2nnn(-c3ccncc3)c2cc1OC`, the inhibition was -0.06%. `CC(=O)Oc1ccc(C)cc1N1C(=O)c2ccc(C(=O)O)cc2C1=O` gave an inhibition of -5.17%. In the case of `CC(C)N1C(=O)c2ccccc2NC(=O)C1C(=O)NCc1cccs1` (centres undefined), the inhibition was -11.7%. With `CN1CCN(/N=C/c2ccc(-c3ccc([N+](=O)[O-])cc3)o2)CC1` the inhibition was 21.4% (active). `O=C(O)c1ccc2c(c1)C(=O)N(c1ccc(/C=C/C(=O)c3ccccc3)cc1)C2=O` was tested, and the inhibition was 23.8% (active). For `C=CCn1cc(-c2cccc(C(F)(F)F)c2)cc(C#N)c1=O`, the inhibition was 0.01%. In the case of `COc1ccc(C(C)=O)cc1CN1C(=O)NC2(CCCCC2C)C1=O` (centres undefined), the inhibition was -6.26%. In the case of `O=C(CCN1C(=O)COc2ccccc21)NCCCN1CCN(c2ccc(F)cc2)CC1`, the inhibition was -5.53%. With `COc1ccc(CNC(=O)CN2CCC(n3nnc4cc(F)ccc43)CC2)cc1` the inhibition was -4.66%. For `O=C(CN1C(=O)NC2(CCCCCC2)C1=O)NCc1cccs1`, the inhibition was 5.08%. In the case of `Cc1cccc(N2Cc3ccccc3C2=NC(=O)c2ccc(Cl)nc2)c1`, the inhibition was 1.35%. In the case of `COc1ccc(-c2cc(C(F)(F)F)nc(S(C)(=O)=O)n2)cc1OC`, the inhibition was 36.7% (active). `COc1ccccc1C(=O)NC(CCSC)C(=O)N1CCN(C/C=C/c2ccccc2)CC1` (centres undefined) was tested, and the inhibition was 0.75%. For `COc1cc(S(=O)(=O)Nc2ncn[nH]2)ccc1Cl`, the inhibition was 3.73%. With `COc1ccc(-c2cnc(SCCNC(=O)c3ccc4c(c3)OCO4)[nH]2)cc1` the inhibition was -2.11%. In the case of `O=C1CC(C(F)(F)C(F)(F)C(F)(F)C(F)(F)F)=Nc2ccccc2N1`, the inhibition was 24.9% (active). With `Cc1cc(C)n(CC(O)COc2ccc(C(C)(C)C)cc2)n1` (centres undefined) the inhibition was -8.7%. `O=C(CN1C(=O)NC2(CCCCC2)C1=O)N1CCN(C(=O)c2cccs2)CC1` showed an inhibition of -8.73%. In the case of `CCOC(=O)C1=C(C)Nc2sc(C(=O)c3ccc(Br)cc3)c(N)c2C1c1ccc(C(=O)OC)cc1` (centres undefined), the inhibition was 27% (active). Compound `Fc1ccc(N2N=C(c3cccs3)CC2c2ccco2)c(F)c1` (centres undefined) has an inhibition of -13.7%. `Cc1nnc(NC2=NCCCCC2)o1` was tested, and the inhibition was -2.4%. `O=C(/C=C/c1ccc(Cl)c([N+](=O)[O-])c1)c1ccc(O)cc1` was tested, and the inhibition was 28.9% (active). Compound `CCO[C@@H]1OC(C(N)=O)=C[C@H](c2ccc(Br)cc2)[C@H]1CCCO` has an inhibition of -17.7%. With `CC1CCN(C(=O)c2ccccc2NC(=O)Cc2ccccc2)CC1` the inhibition was -1.45%. Compound `CC(C)(C)n1nc2c(c1NC(=O)c1ccc(S(=O)(=O)N3CCCC3)cc1)CS(=O)C2` (centres undefined) has an inhibition of 1.52%. With `CN1CCN(/N=C2/C(=O)Nc3ccc([N+](=O)[O-])cc32)CC1` the inhibition was 1.73%. For `Cc1nn(C)c(C)c1C(C)NC(=O)c1ccc(OC2CCN(Cc3ccccn3)CC2)cc1` (centres undefined), the inhibition was -7.27%. Work on `CCCCn1nnnc1C1(C)CCC(=O)N1Cc1ccc(OC)c(OC)c1` (centres undefined) yielded an inhibition of -13.3%. `COc1ccc(-c2nc3cnccn3c2NC(C)(C)CC(C)(C)C)cc1O` was tested, and the inhibition was 7.55%. Compound `Nc1c(-c2cccc(Cl)c2)cnn1-c1cccc([N+](=O)[O-])c1` has an inhibition of -0.26%. `O=C(O)/C=C/C(=O)NNc1ccc([N+](=O)[O-])cc1` gave an inhibition of -11.2%. For `COc1ccc2ccccc2c1CNCc1ccccn1`, the inhibition was -4.61%. Compound `Cc1cccc(C)c1NC(=O)CCS(=O)(=O)c1cccc2nsnc12` has an inhibition of 7.27%. `CCOc1ccccc1NC(=O)CCS(=O)(=O)c1cccc2nsnc12` was tested, and the inhibition was 5.35%. `Cc1ccccc1C(=O)NCC(c1ccco1)N1CCc2ccccc21` (centres undefined) was tested, and the inhibition was 7.15%. Work on `COc1ccccc1C(=O)NCCC(=O)NC1=NCCS1` yielded an inhibition of -0.45%. Work on `Cc1ccc(S(=O)(=O)Nc2ccc3c(c2)C(=O)N([C@H](C)CO)C[C@@H](C)[C@@H](CN(C)C(=O)Nc2cccc4ccccc24)O3)cc1` yielded an inhibition of -59.7%. In the case of `COc1ccc(OC)c(N=Cc2c(O)[nH]c3ccccc23)c1`, the inhibition was 68.3% (active). `O=C(CN1C(=O)NC2(CCOc3ccccc32)C1=O)Nc1cccc([N+](=O)[O-])c1` (centres undefined) gave an inhibition of 5.36%. `CC(=O)Nc1cccc(Nc2ccc(C#N)cc2)c1` was tested, and the inhibition was 3.65%. With `COCCCN(C(=S)Nc1c(C)cc(C)cc1C)C(C)c1ccncc1` (centres undefined) the inhibition was -3.93%. `Cc1nnc(SCC(=O)NC2CCCC2)s1` showed an inhibition of -7.66%. `O=C(CN1CCN(S(=O)(=O)c2ccc(F)cc2)CC1)NC1CC1` gave an inhibition of 0.22%. With `O=C(Nc1ccccc1)C1CC(=O)n2c(nc3ccccc32)N1` (centres undefined) the inhibition was -8.18%. `NC(Cc1ccccc1)c1csc(Nc2cc(Oc3ccccc3)ncn2)n1` (centres undefined) gave an inhibition of -5.36%. `O=S(=O)(c1ccc(OCC(O)CN2CCN(c3ccccc3Cl)CC2)cc1)N1CCOCC1` (centres undefined) gave an inhibition of -2.63%. `C=CCn1c(-c2ccccc2OCC)n[nH]c1=S` was tested, and the inhibition was 0.62%. With `O=C(CNc1ccccc1N1CCCC1=O)Nc1cc(Cl)ccc1-n1cncn1` the inhibition was 4.89%. In the case of `N#Cc1cc([N+](=O)[O-])ccc1NC(=O)COC(=O)c1cnccn1`, the inhibition was -8.54%. With `Cc1ccc(NC(=O)CCCNC(=O)c2ccc(Cl)cc2)cc1S(=O)(=O)N1CCOCC1` the inhibition was -6.45%.

Source: PubChem BioAssay AID624267 (The Scripps Research Institute Molecular Screening Center, 2012)
